According to PubChem BioAssay (NCATS):
Inconclusive results are not listed. Calls of active or inactive are those of the source. The call rests on the fitted dose curve; in most records, active means well fitted cell-killing curve with a large enough effect; inconclusive means small, poorly fitted or top-dose-only effect; inactive means flat fitted curve, though single readings scatter.

Test: Identifying Small Molecule Inhibitors of Pancreatic Cancer Stem Cells (A278, Adherent) (AID 1259361);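 further: viability read after 48 h compound exposure; nearly all actives have a fitted effect of over 35% in size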;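 on viability (% of control): 100% = DMSO-treated cells and 0% = cell-free media-only wells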
Settings: series mostly up to 46.1 µM; viability (% of control): at the top concentration
From the text: Progenitor-like cancer cells, often referred to as cancer stem cells (CSC), are believed to be the drivers of therapeutic resistance and rapid recurrence. CSCs are postulated to reside in specific niches characterized by low oxygen tension, limited nutrient supply, and high redox load. Selectively targeting CSC, alone or in combination with cytotoxic agents, as a means to produce durable remissions is an appealing concept. Modeling these cells in in vitro setting is an important step in finding new therapies and/or targets. Multiple reports highlight that forcing cells in culture into 3-dimensionaly architectures (spheroids) re-establishes key progenitor-like transcriptional signatures. Pancreatic cancer is among the diseases with the most dismal outlook which is driven, largely, by recurance following front-line therapies. […] In hopes of deriving new insight into the targeting of these pancreatic CSCs we examined three established pancreatic cancer cell lines in cytotoxicity assays versus a collection of approved and investigational drugs. Importantly, we screened these lines as traditional monolayer (2D) and spheroid (3D) formats to gain an appreciation of agents with differential activity.
Multicellular tumor spheroids from Panc1, MiaPaCa-2, and the primary low-passage tissue culture line SB.06 were seeded in stem cell media (SCM) in nonadherent 6-well plates coated with hydrogel (Corning Life Sciences, Chelmsford, Mass) and pancreatic spheres generated for 14 days before screening. Cells were seeded into 1536-well solid-bottom white tissue culture treated Greiner Bio One Plates (789173-F) using a MultiDrop Combi (Thermofisher Scientific) dispenser and a small sterile cassette. One column was media alone to be used as a :"no cells" control. The plates were then covered with sterilized stainless steel gasketed lids from Kalypsys. After allowing cells to attach for 4 hours, 23 nL of test compound or control (negative control DMSO and positive control 9.2 uM Bortezomib-final) were added from a 1536-well polypropylene compound source plate to each well using a 1536 head pin tool from Kalypsys. Cells were then incubated for 48 hours at 37C, 95% relative humidity and 5% CO2. After 48 hours, plates were removed from the incubator and 3 uL of CellTiter-Glo (Promega) was added using an Aurora Flying Reagent Dispenser Bioraptor. Plates were incubated at room temperature for 10 minutes prior to reading the luminescence on the Viewlux (PerkinElmer). The relative luciferase units are used to calculate the percent activity using the activity of DMSO in the cells and no cells columns for normalization of no inhibition and full inhibition respectively.

SMILES	viability (% of control)	IC50 (viability decrease)
O=C(C=Cc1ccc(/C=C/C(=O)Nc2ccc(C3=NCCN3)cc2)cc1)Nc1ccc(C2=NCCN2)cc1	101 (inactive)	–
Cc1cc(-c2ccc(CC(=O)Nc3ccc(-c4cccnc4)cc3)cc2)ccn1	–	18.7 µM (active)
CC1(C)SCCN(S(=O)(=O)c2ccc(OCC#CCO)cc2)[C@@H]1C(=O)NO	80.6 (inactive)	–
C[C@H](NC(=O)Cc1cc(F)cc(F)c1)C(=O)N[C@@H]1C(=O)N(C)c2ccccc2-c2ccccc21	111 (inactive)	–
Nc1cccc(S(=O)(=O)N2CCCN(S(=O)(=O)c3ccc4c(c3)OCCO4)CC2)c1	97.2 (inactive)	–
S=C(NCc1ccc2c(c1)OCO2)N1CCN(c2ncnc3c2oc2ccccc23)CC1	–	4.18 µM (active)
COc1ccc(-c2c(-c3ccc(O)cc3O)n[nH]c2C)cc1	–	26.4 µM (active)
Cc1oncc1C(=O)Nc1ccc(C(F)(F)F)cc1	–	11.8 µM (active)
COc1ccc(C2=N[C@H](c3ccc(Cl)cc3)[C@H](c3ccc(Cl)cc3)N2C(=O)N2CCNC(=O)C2)c(OC(C)C)c1	–	18.7 µM (active)
CCN(c1ccccc1)c1cc(NC)[n+](C)c(C)n1	92.3 (inactive)	–
O=C(Nc1ccc(F)c(C(F)(F)F)c1)Nc1nnc(-c2ccncc2)s1	–	14.8 µM (active)
C[C@@H]1CN(Cc2ccc(F)cc2)[C@@H](C)CN1C(=O)c1cc2c(C(=O)C(=O)N(C)C)cn(C)c2cc1Cl	–	20.9 µM (active)
O=C1[C@H](Cc2ccc(O)cc2)N2C(=O)CCN(C(=O)NCc3ccccc3)[C@H]2CN1Cc1cccc2ccccc12	–	1.05 µM (active)
CCc1cc(Nc2nccc(-c3c(-c4ccc(OC)c(C(=O)Nc5c(F)cccc5F)c4)nc4ccccn34)n2)c(OC)cc1N1CCC(N2CCN(S(C)(=O)=O)CC2)CC1	90.3 (inactive)	–
COc1cc(F)c(F)c(Nc2ccc(I)cc2F)c1NS(=O)(=O)C1(C[C@H](O)CO)CC1	–	20.9 µM (active)
Cc1cc(Nc2nc(N[C@@H](C)c3ncc(F)cn3)ncc2Cl)n[nH]1	86.8 (inactive)	–
COCC(=O)NCC=Cc1ccc2ncnc(Nc3ccc(Oc4ccc(C)nc4)c(C)c3)c2c1	–	20.9 µM (active)
C[C@@H]1C[C@H]2[C@@H]3CCC4=CC(=O)C=C[C@]4(C)C3(F)[C@@H](O)C[C@]2(C)[C@@]1(O)C(=O)CO (stereo not given in full)	–	23.5 µM (active)
O=c1[nH]c(-c2ccc(C(F)(F)F)cc2)nc2c1CSCC2	90.3 (inactive)	–
CCCc1nc2c(C)cc(-c3nc4ccccc4n3C)cc2n1Cc1ccc(-c2ccccc2C(=O)O)cc1	118 (inactive)	–

SMILES	viability (% of control)	IC50 (viability decrease)
Cc1[nH]c(=O)c(C#N)cc1-c1ccc2nccn2c1	102 (inactive)	–
CCC(C)(C)C(=O)O[C@H]1C[C@@H](C)C=C2C=C[C@H](C)[C@H](CC[C@@H]3C[C@@H](O)CC(=O)O3)[C@H]21	–	3.17 µM (active)
COc1c(Cl)cc2c([nH]c3cnccc32)c1NC(=O)c1cccnc1C	90.4 (inactive)	–
NC(=O)c1ccc(I)c([N+](=O)[O-])c1	103 (inactive)	–
COc1ccc(CC2=NN3C([C@@H](CCc4ccccc4)[C@@H](C)O)=NC(C)C3C(=O)N2)cc1OC (stereo not given in full)	–	23.5 µM (active)
OC(CN1CCC(Cc2ccc(F)cc2)CC1)c1ccc(Cl)cc1 (stereo not given)	98.5 (inactive)	–
CC(C)C[C@H](NC(=O)[C@@H](O)[C@H](N)Cc1ccccc1)C(=O)O	98.2 (inactive)	–
O=S(=O)(N=Cc1c(O)ccc2ccccc12)c1cccs1	94.9 (inactive)	–
Clc1ccc(Nc2nnc(Cc3ccncc3)c3ccccc23)cc1	86.7 (inactive)	–
NC(=O)c1ccc(-c2nc(-c3ccc4c(c3)OCO4)c(-c3ccccn3)[nH]2)cc1	101 (inactive)	–
Cc1c(CCOc2ccc(C(=O)O)cc2)c2cc(Cl)ccc2n1C(c1ccccc1)c1ccccc1	91.8 (inactive)	–
CCCc1nn(C)c2c(=O)[nH]c(-c3cc(S(=O)(=O)N4CCN(C)CC4)ccc3OCC)nc12	100 (inactive)	–
C#Cc1cccc(Nc2ncnc3cc(OCCOC)c(OCCOC)cc23)c1	–	7.43 µM (active)
COc1ccccc1[C@H](c1cccc2ccccc12)[C@@](C)(C#N)C(=O)N1CCC(c2cccc(C(F)(F)F)c2)CC1	–	6.62 µM (active)
Cc1csc(NC(=O)c2sc3nc4c(c(C(F)(F)F)c3c2N)CCC4)n1	93.4 (inactive)	–
COc1cc2c(cc1OC)CN(CCc1ccc(NC(=O)c3cccc4c(=O)c5cccc(OC)c5[nH]c34)cc1)CC2	–	10.5 µM (active)
CN([C@@H](Cc1ccc(OS(=O)(=O)c2cccc3cnccc23)cc1)C(=O)N1CCN(c2ccccc2)CC1)S(=O)(=O)c1cccc2cnccc12	88 (inactive)	–
CCN(CC)CCCC(C)Nc1nc(C)cc(Nc2ccc3nc(C)cc(N)c3c2)n1 (stereo not given)	80 (inactive)	–
CCOC(=O)C1=C[C@@]2(CC)CCCN3CCc4c(n1c1ccccc41)[C@H]32	97.3 [at 29.8 µM] (inactive)	–
Cc1cnc(Nc2ccc(OCCN3CCCC3)cc2)nc1Nc1cccc(S(=O)(=O)NC(C)(C)C)c1	99.5 (inactive)	–
